# Active and inactive are the calls of the source.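 Rule for the calls, unless noted: active = duplicate-averaged activation above buffer control mean plus 5 SD of those controls; inactive = the rest.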
# Assays:
# [1] = thallium flux activation in parental CHO cells, counter-screen for KCNQ1 potentiator project (AID 493006); conditions: parental CHO-K1 cells, FluxOR thallium flux, at 10 µM; active compounds read high;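 for activation: fluorescence ratio of max minus min over baseline after K+ and Tl+ depolarization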
# [2] = target: Potassium voltage-gated channel subfamily KQT member 1 (Homo sapiens) (UniProt P51787); assay: KCNQ1 potassium channel potentiators, confirmation, FluxOR thallium flux, CHO cells, duplicates (AID 493007;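 active = potentiation averaged over duplicate wells exceeding buffer-only control mean by more than 3 SD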;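 for outcome: cells depolarized by a potassium plus thallium sulfate stimulus after compound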;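 for potentiation: 0% = buffer-only wells and 100% = R-L3 activator control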); conditions: KCNQ1 cell line, FluxOR thallium flux fluorescence, at 10 µM; active compounds read high, % of reference activator effect, buffer zero
# Chain of Potassium voltage-gated channel subfamily KQT member 1 (Homo sapiens) (P51787 whole entry, looked up): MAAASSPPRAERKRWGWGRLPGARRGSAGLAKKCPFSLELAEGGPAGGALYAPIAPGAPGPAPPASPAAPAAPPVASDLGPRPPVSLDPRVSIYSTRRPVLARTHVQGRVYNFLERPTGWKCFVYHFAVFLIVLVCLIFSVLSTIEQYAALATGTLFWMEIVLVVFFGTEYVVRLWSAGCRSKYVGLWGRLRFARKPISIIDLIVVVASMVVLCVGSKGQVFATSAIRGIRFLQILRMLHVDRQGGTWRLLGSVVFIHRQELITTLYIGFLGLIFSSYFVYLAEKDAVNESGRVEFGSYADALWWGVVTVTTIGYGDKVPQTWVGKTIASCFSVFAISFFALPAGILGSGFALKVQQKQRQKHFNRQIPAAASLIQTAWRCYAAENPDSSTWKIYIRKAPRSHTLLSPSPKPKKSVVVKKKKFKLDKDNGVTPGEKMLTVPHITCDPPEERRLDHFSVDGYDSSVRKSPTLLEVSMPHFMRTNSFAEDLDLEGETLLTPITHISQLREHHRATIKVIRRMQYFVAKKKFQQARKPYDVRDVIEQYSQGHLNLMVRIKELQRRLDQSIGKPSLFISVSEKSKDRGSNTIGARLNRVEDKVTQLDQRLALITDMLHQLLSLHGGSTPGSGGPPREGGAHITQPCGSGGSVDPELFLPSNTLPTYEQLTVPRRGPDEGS
# [3] = target: Potassium voltage-gated channel subfamily KQT member 2 (Rattus norvegicus) (UniProt O88943); assay: rat KCNQ2 channel potentiation, selectivity assay for KCNQ1 potentiator project, KCNQ2-CHO-K1 cells (AID 493009;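 active = mean duplicate potentiation above the buffer control mean plus 5 SD of buffer wells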;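 note: assay conditions were tuned for KCNQ1 rather than KCNQ2 modulators; signal is max minus min fluorescence divided by baseline after thallium stimulus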); conditions: FluxOR thallium flux fluorescence, at 10 µM; active compounds read high, scaled: buffer 0, activator control 100
# Chain of Potassium voltage-gated channel subfamily KQT member 2 (Rattus norvegicus) (O88943 whole entry, looked up): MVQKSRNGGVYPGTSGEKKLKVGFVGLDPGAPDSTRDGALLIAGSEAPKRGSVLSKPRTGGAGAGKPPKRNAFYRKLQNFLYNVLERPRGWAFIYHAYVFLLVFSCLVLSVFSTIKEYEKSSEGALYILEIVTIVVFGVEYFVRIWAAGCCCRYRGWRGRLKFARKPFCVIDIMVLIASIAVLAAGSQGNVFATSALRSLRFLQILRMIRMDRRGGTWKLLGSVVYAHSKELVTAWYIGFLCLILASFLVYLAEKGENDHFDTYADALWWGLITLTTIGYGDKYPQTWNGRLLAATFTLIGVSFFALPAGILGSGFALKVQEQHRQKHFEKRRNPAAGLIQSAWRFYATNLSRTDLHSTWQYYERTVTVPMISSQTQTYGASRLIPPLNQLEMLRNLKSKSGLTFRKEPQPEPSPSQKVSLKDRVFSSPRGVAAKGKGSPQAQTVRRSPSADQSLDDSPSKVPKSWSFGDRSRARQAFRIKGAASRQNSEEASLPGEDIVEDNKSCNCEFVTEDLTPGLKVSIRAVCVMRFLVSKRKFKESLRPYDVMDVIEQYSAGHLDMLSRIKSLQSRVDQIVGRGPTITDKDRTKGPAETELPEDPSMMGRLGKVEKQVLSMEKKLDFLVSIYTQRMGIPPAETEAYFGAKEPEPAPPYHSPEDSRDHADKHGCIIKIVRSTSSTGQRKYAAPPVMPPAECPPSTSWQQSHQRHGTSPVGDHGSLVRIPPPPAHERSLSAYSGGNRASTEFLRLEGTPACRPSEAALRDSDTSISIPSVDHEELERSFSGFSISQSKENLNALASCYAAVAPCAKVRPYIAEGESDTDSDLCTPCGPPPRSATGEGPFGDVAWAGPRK
# [4] = target: Potassium voltage-gated channel subfamily KQT member 1 (Homo sapiens) (UniProt P51787); assay: KCNQ1 channel current potentiators, confirmation, orthogonal assay for KCNQ1 potentiator project, IonWorks patch clamp, KCNQ1-CHO cells (AID 493184;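 active = current rise at least 3 SD above the untreated control mean in each of two repeat wells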); conditions: automated patch clamp current, at 10 µM
# [5] = target: Potassium voltage-gated channel subfamily E member 1 (Homo sapiens) + Potassium voltage-gated channel subfamily KQT member 1 (Homo sapiens) (UniProt P15382+P51787); assay: KCNQ1/KCNE1 complex potentiators, confirmation, selectivity assay for KCNQ1 potentiator project, thallium flux, CHO-K1 KCNQ1/E1 cells (AID 493186;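 active = mean duplicate activation above the buffer control mean plus 5 SD of those controls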); conditions: FluxOR thallium flux, at 10 µM
# Chain of Potassium voltage-gated channel subfamily E member 1 (Homo sapiens) + Potassium voltage-gated channel subfamily KQT member 1 (Homo sapiens) (P51787 whole entry, looked up): as the sequence (P51787 whole entry, looked up) above
SMILES,outcome [1],outcome [2],outcome [3],outcome [4],potentiation [2],outcome [5],activation [1],potentiation [3]
O=C(c1ccc(-c2ccccc2)cc1)C1CCCN(Cc2ccn[nH]2)C1 (configuration not stated),inactive,inactive,inactive,inactive,–,–,–,–
CC1=CC2/C=C(\C)CCC(O)C(O)/C=C/C(=O)C23C(=O)NC(CC(C)C)C3C1C (configuration not stated),inactive,–,inactive,inactive,23% (active),inactive,–,–
CCOP1(=S)Oc2cc3c(cc2C(C(=O)OC)(C(F)(F)F)O1)OCO3 (configuration not stated),inactive,inactive,inactive,inactive,–,–,–,–
O=C(O)c1cccc2c1NC(c1cccc([N+](=O)[O-])c1)C1CC(Sc3ccccc3[N+](=O)[O-])C(Cl)C21 (configuration not stated),inactive,inactive,inactive,inactive,–,–,–,–
CC1(C)CSC(=NCc2ccccc2)N1,inactive,–,inactive,inactive,23% (active),inactive,–,–
CN1CCC(c2c[nH]c3ccccc23)C1 (configuration not stated),inactive,inactive,inactive,inactive,–,–,–,–
CCN(CC)C(=O)c1ccc(NC(=O)CSc2nnnn2-c2cc(OC)ccc2OC)cc1,inactive,inactive,inactive,inactive,–,–,–,–
CC1(C)C[C@H]2C=C(C=O)[C@]3(C=O)C[C@]3(C)[C@H]2C1,inactive,–,inactive,inactive,24% (active),inactive,–,–
c1ccc2c(c1)Sc1ccccc1N2CC1CN2CCC1CC2 (configuration not stated),inactive,inactive,inactive,inactive,–,–,–,–
O=[N+]([O-])c1ccc(N2CCOCC2)c2ccncc12,inactive,inactive,inactive,inactive,–,inactive,–,–
Cc1ccccc1CC(=O)N(CCN(C)C)CC1CCCN(Cc2ccccc2F)C1 (configuration not stated),inactive,inactive,–,inactive,–,inactive,–,–
CCOC(=O)C1C(=O)NC2(C)CC1c1cc(OC)ccc1O2 (configuration not stated),inactive,inactive,inactive,inactive,–,–,–,–
COc1ccc2c(c1)/C(=C/c1cnc[nH]1)C(=O)N2,inactive,inactive,inactive,inactive,–,inactive,–,–
C/C1=C\[C@@H](C)C/C=C/[C@H]2[C@@H]3O[C@]3(C)[C@@H](C)[C@H]3[C@H](Cc4c[nH]c5ccccc45)NC(=O)[C@]32C(=O)/C=C/C(=O)[C@@H]1O,inactive,–,inactive,inactive,20.5% (active),inactive,–,–
O=c1c(C=NCCN2CCNCC2)c(O)n(C2CCCCC2)c(=O)n1C1CCCCC1,inactive,inactive,inactive,inactive,–,inactive,–,–
CC(=O)OC(C)(C)/C=C/C(=O)C(C)(O)C1[C@H](O)C[C@@]2(C)C3CC=C4C(CC[C@@H](O)C4(C)C)[C@]3(CO)C(=O)C[C@]12C (some centres not stated),inactive,inactive,inactive,inactive,–,inactive,–,–

SMILES,outcome [1],outcome [2],outcome [3],outcome [4],potentiation [2],outcome [5],activation [1],potentiation [3]
O=[N+]([O-])c1cccc(C2N3CCCN23)c1 (configuration not stated),inactive,inactive,inactive,inactive,–,inactive,–,–
COc1ccc(C2NCc3ccc4c(c3-n3cccc32)OCO4)cc1O (configuration not stated),inactive,inactive,–,inactive,–,inactive,–,–
CC/C(=C\C=C\[C@@H]1C=C[C@@H]2CCC[C@H]2[C@@H]1C(=O)c1ccc[nH]1)[C@@H]1O[C@@H]([C@@H](C)C(=O)O)CC[C@@H]1C,–,–,–,inactive,166% (active),–,499% (active),442% (active)
CCOP(=S)(OCC)c1ccc(N(C)C)cc1,inactive,inactive,inactive,inactive,–,–,–,–
Nc1ncnc2c1ccn2[C@@H]1O[C@H](CO)[C@@H](O)[C@H]1O,inactive,inactive,inactive,inactive,–,–,–,–
CCOc1cc(CNCCc2c[nH]c3ccccc23)cc(Cl)c1OCC,inactive,–,inactive,inactive,19% (active),inactive,–,–
N#Cc1c(N2CCNCC2)nc(-c2ccco2)c2c1CCCC2,inactive,inactive,inactive,inactive,–,–,–,–
COc1ccc(C(=O)OC2CC[C@@]3(C)C4CCC5[C@]6(O)CC(O)[C@@]7(O)C(CN8CC(C)CCC8[C@@]7(C)O)[C@]6(O)C[C@@]53O[C@]24O)cc1OC (some centres not stated),inactive,–,–,inactive,25.5% (active),inactive,–,160% (active)
Cn1cccc1/C=C1/C(=O)NC(=S)N(Cc2ccc(F)cc2)C1=O,inactive,inactive,inactive,inactive,–,inactive,–,–
C=C(C)[C@@]12OC3(c4ccccc4)O[C@@H]1C1[C@@H]4O[C@]4(CO)[C@@H](O)[C@]4(O)C(=O)C(C)=C[C@H]4[C@@]1(O3)[C@H](C)[C@H]2OC(=O)/C=C/C=C/c1ccccc1 (some centres not stated),inactive,inactive,inactive,inactive,–,–,–,–
CC(=NCc1ccc(F)cc1)c1c(O)n(C)c(=O)n(C)c1=O,–,–,inactive,inactive,91.5% (active),–,144% (active),–
CCOc1cc(C=C2C(=O)NC(=O)NC2=O)ccc1OS(=O)(=O)c1ccccc1,inactive,inactive,inactive,inactive,–,–,–,–
C/C=C(\C)C(=O)N[C@@H](c1ccccc1)[C@@H](O)C(=O)O[C@H]1C[C@@]2(O)[C@@H](OC(=O)c3ccccc3)C3[C@](C)(C(=O)[C@H](OC(C)=O)C(=C1C)C2(C)C)[C@@H](O)C[C@H]1OC[C@@]31OC(C)=O (some centres not stated),inactive,inactive,inactive,inactive,–,inactive,–,–
CNc1ccc2oc(C[C@H]3O[C@@]4(CC[C@H]3C)O[C@H]([C@H](C)C(=O)c3ccc[nH]3)[C@H](C)C[C@H]4C)nc2c1C(=O)O,–,–,–,inactive,89% (active),–,144% (active),210% (active)
Cc1nc2ccccc2c(=O)n1/N=C/c1cc(Br)cc(Br)c1O,inactive,inactive,inactive,inactive,–,–,–,–
Cc1ccc(/C=C2/C(=O)NC(=O)N(CCc3ccc(F)cc3)C2=O)o1,inactive,inactive,inactive,inactive,–,inactive,–,–
